Compounds with a hit are over-represented: about 2.9% of the library has one in this group of screens.
MEKK2mut PB1 HTS = MEK5 binding signal on mutant MEKK2 PB1, primary screen, biochemical, multiplex bead flow cytometry, Alexa488-MEK5 | AID 1530, 2009 | 290,000 tested, 0.35% active | percent response, % at 10 µM | Alexa488-MEK5 binding to MEKK2 mutant; in the data active = percent response above about 24%, passing the limit was not always enough
dFosB act = activators of delta FosB homodimer, primary screen, biochemical, fluorescence polarization, TAMRA-CDK5 oligo, single point | Protein FosB (Mus musculus), P13346 | purified delta FosB; percent of positive-control signal above neutral wells | activation, % at 25 µM | 340,000 tested, 0.99% active;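 active = mean activation above about 17%, with every replicate also reaching it, limit read from the data, passing the limit was not always enough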
Target sequence (P13346 whole entry, looked up): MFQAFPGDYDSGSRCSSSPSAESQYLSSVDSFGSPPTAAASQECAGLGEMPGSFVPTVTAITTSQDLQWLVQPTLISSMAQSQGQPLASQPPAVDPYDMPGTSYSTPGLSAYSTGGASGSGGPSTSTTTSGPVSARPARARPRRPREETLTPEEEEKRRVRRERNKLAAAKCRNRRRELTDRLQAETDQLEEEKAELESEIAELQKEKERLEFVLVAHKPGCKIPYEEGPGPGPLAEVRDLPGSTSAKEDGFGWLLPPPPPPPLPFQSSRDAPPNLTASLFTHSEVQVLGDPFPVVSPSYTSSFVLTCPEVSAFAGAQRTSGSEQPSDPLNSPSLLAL
MEKK2wt PB1 HTS = modulators of MEK5 binding to wildtype MEKK2, primary screen, biochemical, multiplex bead flow cytometry, Alexa488-MEK5; Alexa488-MEK5 binding to MEKK2 WT; actives lie on both sides; binding response (% of control), % at 10 µM; 290,000 tested, 1.1% active; AID 1531, 2009; in the data active = binding response below about 67% or above about 130%
DNA FID counter = compounds displacing fluorescent DNA intercalator, primary screen, artefact control for HCV NS3 helicase inhibitor project, biochemical, FID fluorescence; DNA fluorescent intercalator displacement; inhibition, % at 7.9 µM; 290,000 tested, 0.17% active; AID 1845, 2009; in the data active = inhibition above about 37%;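 also: 0% = vehicle and 100% = reference compound; higher means more ethidium bromide displaced from hairpin DNA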
MEKK3 PB1 HTS = modulators of MEKK3-MEK5 PB1 binding, primary screen, biochemical, wildtype MEKK3, multiplex bead flow cytometry, Alexa488-MEK5. Mitogen-activated protein kinase kinase kinase 3 (Homo sapiens), Q99759. bead-based flow cytometry, Alexa488-MEK5 binding to MEKK3; actives lie on both sides; 0 = blocked by unlabeled MEK5, 100 = vehicle. binding response (% of control), % at 10 µM. 290,000 tested, 1.4% active. AID 1529, 2009;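 active = binding response more than 3 SD above or below the average of its plate-row segment, actives on both sides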;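 also: Alexa488 bead fluorescence after subtracting the streptavidin-only scavenger bead signal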
MEKK2wt confirm = modulators of MEK5 binding to wildtype MEKK2, confirmation, biochemical, single concentration, multiplex bead flow cytometry. shares compounds with MEKK3 PB1 HTS. Alexa488-MEK5 binding to MEKK2 WT; actives lie on both sides. binding response (% of control), % at 10 µM. 5,900 tested, 2.4% active. AID 1892, 2009; in the data active = binding response below about 16% or above about 210%; inactive = in between
MEKK2mut confirm = mutant MEKK2 PB1-MEK5 binding signal retest – biochemical, single concentration, multiplex bead flow cytometry, confirmation. shares compounds with MEKK3 PB1 HTS. Alexa488-MEK5 binding to MEKK2 mutant. percent response, % at 10 µM. 5,900 tested, 2% active; in the data active = percent response mostly above about 71%, no sharp cut-off; inactive = mostly below about 38%;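 also: higher means compound restores mutant binding toward wildtype level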
MEKK3 confirm = MEKK3 wild-type PB1 binding to MEK5, inhibitors, confirmation, biochemical, bead multiplex flow cytometry, single concentration, wildtype | AID 1894, 2009 | Alexa488-MEK5 binding to MEKK3; stronger effect = lower value | binding response (% of control), % at 10 µM | 5,900 tested, 1.8% active | shares compounds with MEKK3 PB1 HTS;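 active = binding response below 72% of control, or above a set upper limit, though filed actives all read lower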;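 also: 100% = DMSO only wells and 0% = binding blocked by excess unlabeled MEK5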
* marks the source's active call; other numbers are inactive results; nt = not tested or not shown; [ ] = dose if it differs, or a comment.

SMILES	MEKK2mut PB1 HTS	dFosB act	MEKK2wt PB1 HTS	DNA FID counter	MEKK3 PB1 HTS	MEKK2wt confirm	MEKK2mut confirm	MEKK3 confirm
Cc1ncoc1C(=O)N1CCCC(C(=O)c2ccc(C(F)(F)F)cc2)C1 (configuration not stated)	4.0	-5.6	104.0	-17.6	103.0	nt	nt	nt
CC(NC(=O)C(C)(C)C)c1nc2ccccc2n1C (configuration not stated)	-16.0	-2.5	0.0*[inhibitor]	4.7	0.0*[inhibitor]	108.0	7.0	101.0
CN(CCC(=O)c1ccccc1)CCC(=O)c1ccccc1	5.0	0.9	100.0	1.0	94.0	nt	nt	nt
CN(C)CCOc1ccc(/C(=C(/CCCl)c2ccccc2)c2ccccc2)cc1	22.0	15.6	176.0*	nt	110.0	100.0	-8.0	100.0
CCC(C)C(NC(C)=O)C(=O)NC(=O)NC(c1ccccc1)c1ccccc1 (configuration not stated)	-8.0	-13.0	91.0	-32.5	94.0	nt	nt	nt
O=C(C1CCCCN1S(=O)(=O)c1ccccc1[N+](=O)[O-])N1CCCCC1 (configuration not stated)	-2.0	-3.0	90.0	-7.5	74.0*[inhibitor]	99.0	-2.0	103.0
COc1ccc(-c2cc(-c3nnc(COC(=O)CC4CCCC4)o3)c3ccccc3n2)cc1OC	0.0	-10.2	93.0	-13.7	135.0*	95.0	-9.0	99.0
Cc1cc(C)c2sc(N(CCCN(C)C)C(=O)c3ccc(S(=O)(=O)N(C)C4CCCCC4)cc3)nc2c1	nt	5.6	nt	nt	nt	nt	nt	nt
CCN1CCN(c2ccc(NC(=O)CCc3c(C)nc4c(-c5ccc(F)cc5)c(C)nn4c3C)cc2)CC1	20.0	-3.2	146.0*	24.6	104.0	132.0	24.0	108.0
N#Cc1nc(COc2ccccc2)oc1NCCN1CCOCC1	11.0	2.7	106.0	-5.5	104.0	nt	nt	nt
CCC(CO)[n+]1c(C)cc(/C=C2\Sc3ccccc3N2Cc2ccccc2)cc1C (configuration not stated)	-5.0	23.8*	63.0*[inhibitor]	-7.2	79.0	107.0	11.0	100.0
Cn1cc(CNCc2cn(C)nc2-c2ccc(C3CCCCC3)cc2)cn1	74.0*	-7.2	205.0*	11.8	117.0	104.0	-5.0	99.0
COc1ccc(NC(=O)c2c3c(nc4ccccc24)CCN(Cc2ccccc2)C3)c(OC)c1	-1.0	-3.5	88.0	-27.1	75.0*[inhibitor]	113.0	15.0	106.0
CCOC(=O)C1CCCCN1C(=O)/C(=C/c1ccc(OC)cc1)c1ccc(OC)c(OC)c1 (configuration not stated)	nt	-6.2	nt	nt	nt	nt	nt	nt
Cc1ccc(C(=O)Nc2ccc(Br)c(C(F)(F)F)c2)cc1	31.0	0.2	170.0*	2.1	105.0	105.0	1.0	105.0
COCc1nc2ccccc2n1Cc1c(F)cccc1Cl	-5.0	1.0	92.0	-7.2	102.0	nt	nt	nt
Oc1[nH]c2ccccc2c1N=NC(=S)NCCc1ccccc1	0.0	-4.1	102.0	-3.5	130.0*	94.0	-7.0	96.0
CN(c1ccc(Cl)cc1)c1cc(=O)n(C)c2ccccc12	7.0	-10.4	99.0	-14.1	99.0	nt	nt	nt
CC(C)Cn1cnc2c1c(=O)[nH]c(=O)n2Cc1ccccc1	3.0	1.3	99.0	-3.8	101.0	nt	nt	nt
CN1C(=CC=C2C=C(I)C(=O)C(I)=C2)C(C)(C)c2ccccc21	-38.0	175.4*	-1.0*[inhibitor]	-25.3	40.0*[inhibitor]	22.0	-25.0	68.0*
CCOc1cc(/C=N\Nc2ncc(F)c(N3CCOCC3)n2)ccc1Oc1nc(Cl)ncc1F	-17.0	5.7	92.0	-21.5	90.0	nt	nt	nt
COc1ccccc1NC(=O)C1=C(C)NC(=O)NC1c1cc(C)cs1 (configuration not stated)	-1.0	5.3	98.0	-6.1	97.0	nt	nt	nt
CN(C)CCCN(C(=O)CCOc1ccccc1)c1nc2c(F)cccc2s1	41.0	-2.6	146.0*	6.7	105.0	142.0	24.0	106.0
CCOC(=O)c1nc2ccccc2s1	-69.0	-1.2	2.0*[inhibitor]	-2.7	2.0*[inhibitor]	102.0	1.0	103.0
COc1ccc(/C=N\NC(=O)CNC(=O)C(c2ccccc2)c2ccccc2)cc1[N+](=O)[O-]	0.0	1.7	104.0	3.2	143.0*	98.0	-6.0	101.0
SMILES	MEKK2mut PB1 HTS	dFosB act	MEKK2wt PB1 HTS	DNA FID counter	MEKK3 PB1 HTS	MEKK2wt confirm	MEKK2mut confirm	MEKK3 confirm
Cc1cc(C2=NNC(=NCCc3ccccc3)SC2)c(C)n1-c1c(C)n(C)n(-c2ccccc2)c1=O	-11.0	-2.2	50.0	-17.6	50.0*[inhibitor]	94.0	-5.0	93.0
O=C(CSc1nnc(-c2ccco2)o1)N1c2ccccc2CCc2ccccc21	-11.0	-2.7	85.0	-30.0	80.0*[inhibitor]	102.0	7.0	101.0
COc1ccc2[nH]c(C)cc(=O)c2c1	0.0	4.3	95.0	2.3	89.0	nt	nt	nt
CC(C)NC(=O)NC(=O)COC(=O)c1ccc([N+](=O)[O-])cc1Cl	2.0	-3.8	98.0	1.7	98.0	nt	nt	nt
CCOC1=C/C(=C/c2c(N)n3nc(S(=O)(=O)CC)sc3nc2=O)C=CC1=O	nt	-1.5	nt	-6.5	nt	nt	nt	nt
COc1ccccc1N1CCN(C2CCN(S(=O)(=O)c3ccc4ccccc4c3)CC2)CC1	3.0	3.6	145.0*	-5.1	103.0	118.0	1.0	92.0
NC(=O)c1ccc(NS(=O)(=O)c2ccc3ccccc3c2)cc1	11.0	1.6	100.0	-7.1	100.0	nt	nt	nt
CC1(C)OC(=O)N(c2ccccc2)C12C=Cc1c(ccc3ccccc13)O2 (configuration not stated)	3.0	-1.0	100.0	-21.4	113.0	nt	nt	nt
CCc1cccc(C)c1NC(=S)N(CCN(C)C)Cc1cccs1	3.0	-2.3	107.0	7.7	102.0	nt	nt	nt
Cc1ccc(N2CC(C(=O)Nc3ccc(N4CCOCC4)cc3)CC2=O)cc1C (configuration not stated)	-7.0	5.9	95.0	-38.3	96.0	nt	nt	nt
N#CC1(C#N)C(c2ccccc2)OC23CCCCC2C1(C#N)C(=N)O3 (configuration not stated)	-1.0	-52.6	104.0	-8.7	140.0*	111.0	4.0	110.0
CCCCNC(=O)C1CCN(c2nc(OC)nc(OC)n2)CC1	9.0	-3.1	96.0	-10.3	124.0*	103.0	1.0	102.0
O=C(CSc1nc2ncc(Br)cc2[nH]1)c1ccc([N+](=O)[O-])cc1	0.0	0.1	101.0	0.5	132.0*	107.0	1.0	103.0

Bioassay records: PubChem, several laboratories
